Data as given in PubChem BioAssay AID2058 (Sanford-Burnham Center for Chemical Genomics, 2009).
Out of some 290,000 compounds screened, about 150 (0.052%) were called active.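 How the source made its calls: active means inhibition of at least 50% with at least 30 cells and total cytoplasm GFP at most 10,000,000; inconclusive means under 30 cells or total GFP of 10,000,000 plus; inactive means the rest.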 Shown is part of a subset that was picked to be rich in actives. Potency and affinity values are given separately.

molecular target: G-protein coupled receptor 35 (Homo sapiens) (UniProt Q9HC97); assay: inhibition of zaprinast-stimulated GPR35 beta-arrestin translocation – imaging, U2OS, beta-arrestin-GFP, zaprinast agonist, primary screen (AID 2058); details: zaprinast antagonism, at 10 µM, active compounds read high
Sequence (Q9HC97 whole entry, looked up): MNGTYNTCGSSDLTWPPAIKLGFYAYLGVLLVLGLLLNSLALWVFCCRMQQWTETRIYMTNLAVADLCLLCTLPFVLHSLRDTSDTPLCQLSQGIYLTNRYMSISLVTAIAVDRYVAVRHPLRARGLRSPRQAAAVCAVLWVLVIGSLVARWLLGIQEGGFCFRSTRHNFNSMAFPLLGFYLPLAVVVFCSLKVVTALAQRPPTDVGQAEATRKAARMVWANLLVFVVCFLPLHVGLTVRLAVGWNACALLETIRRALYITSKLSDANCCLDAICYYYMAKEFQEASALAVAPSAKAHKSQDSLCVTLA

inhibition, inactive:
CC(C)(C)OC(=O)N1CCN(c2ccc(CNC(=O)c3ccc(Cl)cc3)cc2)CC1 4%
N#C/C(=C\c1ccc(N2CCOCC2)o1)c1nc2ccccc2[nH]1 26.1%
N#CC(C#N)=C1C=C2C=C(N3CCCCCC3)CCC2CC1 (centres undefined) 46%
Cn1cc(CN2CCC(n3nccc3NC(=O)c3ccccc3Cl)CC2)cn1 -15.2%
O=C(Nc1ccc2c(c1)oc1ccccc12)C1CC1 1.2%
C/C(=N/NC(=O)CNC(=O)C1COc2ccccc2O1)c1cccc(O)c1 (centres undefined) 0.2%
C=CCC(O)(CC=C)CNC(=O)C1CCC(=O)N(CCCc2ccccc2)C1 (centres undefined) 1.6%
CN1CCc2nc(NC(=O)c3cccc(OC(F)F)c3)sc2C1 4.4%
COc1cc(N2CCCC2)c(OC)cc1/C=C(/C#N)c1cccc(F)c1 30.4%
CCOc1ccccc1CN1CCN(Cc2cccc3nonc23)CC1CCO (centres undefined) 28.2%
CC(C)C1=NN2C(=N)CC(=O)N=C2S1 -12.3%
N#Cc1ccccc1NC(=O)CNc1ccccc1N1CCCCC1 19.6%
C/C(=N\NC(=O)c1cc(-c2ccc(C)s2)[nH]n1)c1ccncc1 -6.8%
CC(C)N1C(=O)S/C(=C\c2ccc(-c3ccc(Cl)c(C(=O)O)c3)o2)C1=O -27.6%
O=C(/C=C/c1c[nH]c2ccccc12)c1ccccc1 -6.3%
CN(C)c1ccc(/C=C/C(=O)c2ccccc2O)cc1 21.4%
O=C(Nc1nc2ccc3ccccc3c2s1)c1ccc(N2CCCCC2)c([N+](=O)[O-])c1 5.5%
Cc1ccc(OC(C)C(=O)Nc2ccc(S(=O)(=O)Nc3nccs3)cc2)cc1 (centres undefined) -8.6%
COc1ccc(/C=C2\SC(=S)N(CCC(=O)N3CCCCC3)C2=O)cc1 1.2%
CCOC(=O)c1c(-c2ccccc2)csc1NC(=O)/C(C#N)=C/c1ccc(OC)c(OC)c1 -10.8%
CN(C)/C=C1\SC(=S)N(c2ccc(Br)cc2)C1=O 21.4%
CC(=O)NNC(=O)CN1C(=O)/C(=C/c2ccccc2)SC1=S -0.2%
O=C(CSc1nc2cc(Cl)ccc2c(=O)n1Cc1ccco1)Nc1ccc(S(=O)(=O)N2CCOCC2)cc1 -2.6%
CCC(NC(=S)NC1CCCCC1)c1ccccc1 (centres undefined) -4.4%
CC1(C)CCCC2=C1CC1C(=O)N(O)C(=O)C1C2 (centres undefined) 2.3%
COc1ccc(N=C2S/C(=C\c3ccc(OC(C)C(=O)O)c(OC)c3)C(=O)N2CCc2c[nH]c3ccccc23)cc1 (centres undefined) -11.1%
CCCN1C(=O)/C(=C/c2c(N3CCNC(=O)C3CC(=O)OC)nc3c(C)cccn3c2=O)SC1=S (centres undefined) 12.4%
CC(C)CC(NS(=O)(=O)OCC(Cl)(Cl)Cl)c1ccccc1 (centres undefined) 6.5%
N#C/C(=C/c1ccc(N2CCCCC2)cc1)c1cccc(F)c1 11.7%
O=c1[nH]c(CN2CCCC2)nc2sc3c(c12)CCC3 0.2%
COc1ccc(C2SCCN2C(=S)Nc2ccc(F)cc2)cc1 (centres undefined) -0.3%

inhibition, active:
O=C(/C=C/c1ccccc1)NC(NC(=S)Nc1ccc(Cl)cc1Cl)C(Cl)(Cl)Cl (centres undefined) 76.2%
O=C(Nc1ccc(C2=NCCN2)cc1)c1ccc(C(=O)Nc2ccc(C3=NCCN3)cc2)c(Cl)c1 101%
CC(=C\c1ccccc1)/C=C1/SC(=O)N(CCCC(=O)Nc2ccc(C(=O)O)cc2)C1=O 108%
